# Screens (PubChem BioAssay)
# Hits are enriched below; roughly 0.4% of the tested compounds scored in any of these assays.
# FMDV antiviral – shows antiviral activity against foot and mouth disease virus | 120,000 tested, 0.23% active | Potency, µM (series often up to 57.5 µM), for inactives: top-dose activity change, negative = inhibition, usual class: inhibitors | FMDV antiviral cell assay, firefly luciferase signal; also: nearly all actives have a fitted effect of over 60% in size
# FMDV RLuc – antivirals against foot and mouth disease virus replicon; FMDV replicon cells, Renilla luciferase signal; Potency, µM (top dose mostly 57.5 µM), for the others: at the highest dose activity change, negative = inhibition, actives largely listed as inhibitors; 120,000 tested, 0.32% active; AID 1745857; also: nearly all actives have a fitted effect of over 55% in size
# Numbers without * were called inactive; ? = inconclusive; [ ] = remark or other dose. Calls follow the shape of the full dose curve. % is scaled to controls: 0 for no effect and ±100 for the full control effect; potency is read from the fitted curve at half-maximal effect.
SMILES,FMDV antiviral,FMDV RLuc
O=S(=O)(NCCc1nnc2ccc(SCc3c(F)cccc3Cl)nn12)c1ccccc1,-24%,183%
CCc1ccccc1NC(=O)c1ccc(F)c(S(=O)(=O)N2CCN(c3cccc(Cl)c3)CC2)c1,-19%,-8%
Cc1oc(-c2ccccc2)nc1CC(=O)N(C)CC(=O)Nc1ccc(OC(F)(F)F)cc1,8%,9%
CCc1nnc(NC(=O)c2cc(-c3ccncc3)nc3ccccc23)s1,-8%,-6%
COc1ccc(N2CCN(C(=O)CCc3c(C)nc4cc(-c5ccc(Cl)cc5)nn4c3C)CC2)cc1,32µM*,-5%
COc1cccc(Nc2nc(-c3ccccc3)c3cc(C)ccc3n2)c1,?,-19%
Cc1ccc(S(=O)(=O)N2CCc3cc(C(=O)Nc4ccc(C(F)(F)F)cc4)ccc32)cc1,2%,136%
Cc1ccc(-n2nc(CO)c(C(=O)NCC(c3ccccc3)c3ccccc3)n2)cc1,-22%,-12%
CCc1nn2c(=O)cc(CNc3ccccc3NC(=O)c3ccccc3)nc2s1,7%,-2%
CCOc1ccc(Nc2nc(N3CCOCC3)c3cnn(C)c3n2)cc1,2%,3%
CC(C)NC(=O)/C(C#N)=C\c1ccc(O)cc1,79%,8%
CCOC(=O)c1c(S(=O)(=O)NCC(=O)N(C)Cc2ccccc2)c(C)n(C)c1C,9%,81%
N#Cc1cc(F)c(NCc2ccc(F)cc2)c(F)c1,21%,0%
CCOc1ccccc1Oc1ccc(CNC(=O)Nc2cccnc2)cn1,14%,-16%
O=C(c1ccnc(Cl)c1)N1CCC(c2nc3cc(C(F)(F)F)ccc3s2)CC1,11µM*,?
CCOC(=O)CCc1c(C)c2ccc(OCC(=O)C(C)(C)C)c(C)c2oc1=O,2.8µM*,18%
Cc1ccc(C(=O)Nc2nc(-c3nnn(-c4cccc(Cl)c4C)c3C)ns2)cc1C,3.5µM*,5µM*
C=CCNc1nc(C(=O)OCC(=O)NCc2ccccc2OC)cs1,2%,9%
CC(C)CNC(=O)NC(=O)C(C)Cl (stereo unspecified),1%,3%
COc1nc(C(=O)NCC(C)N(C)C)cc2ccccc12 (stereo unspecified),-14%,-15%
O=C(NC1CCCC1)c1ccc2c(c1)N(Cc1ccccc1)C(=O)c1ccccc1S2,25µM*,?
CCNc1nc2c(c(=O)n(C)c(=O)n2C)n1CC(O)COc1ccccc1 (stereo unspecified),-1%,-11%
O=C1CC(c2ccccc2O)Cc2nc(N3CCN(c4cccc(C(F)(F)F)c4)CC3)ncc21 (stereo unspecified),8.9µM*,4µM*
COc1ccc(NC(=O)c2ccc3c(c2)NC(=O)CS3)cn1,68%,0%
Cc1ccc(NC(=O)C2CCCN2S(=O)(=O)c2ccc3c(c2)CCCC(=O)N3)cc1C (stereo unspecified),35µM*,28µM*
SMILES,FMDV antiviral,FMDV RLuc
CCOc1ccccc1NC(=O)CSc1nc2ccccc2o1,21%,13%
O=C(c1ccc(F)cc1)C1CCN(CCn2c(=O)[nH]c3ccccc3c2=O)CC1,-14%[11.5 µM],17%
Cn1c(=O)c2c(ncn2CC(=O)Nc2ccc(C34CC5CC(CC(C5)C3)C4)cc2)n(C)c1=O,3%,-8%
CC1CCC(NC(=O)c2cncc(Br)c2)CC1 (stereo unspecified),0%,-9%
Cc1cccc(C(=O)N2CCN(Cc3ccc(-c4cccc(F)c4)s3)CC2)n1,10µM*,?
C(#CCN1CCOCC1)CC(c1ccccc1)c1ccccc1,11%,10%
O=C(NN=C1CCCCCCC1)C1CC1,0%,20%
COC(=O)c1ccc(NC(=O)CC2C(=O)N(c3cccc(F)c3)C(=O)N2CC(C)C)cc1 (stereo unspecified),3%,20%
Cc1ccc(CCNC(=O)C(C)n2nc(C)c3c(C)n(-c4ccc(C)cc4)nc3c2=O)cc1 (stereo unspecified),?,13µM*
O=C(NCc1ccncc1)c1ccc(C2CCCCC2)cc1,?,3.5µM*
O=[N+]([O-])c1ccc(Oc2cccc3cccnc23)cc1C(F)(F)F,89%,46%
CC(C)COc1ccccc1C1CC(=O)Nc2cc3c(cc21)OCO3 (stereo unspecified),?,13µM*
CNc1nc(-c2cc(C)n(NC(=O)c3n[nH]c(=O)c4ccccc34)c2C)cs1,-14%,-15%
CCC/C(=N\NC(=O)C(O)(c1ccc(CC)cc1)c1ccc(CC)cc1)c1ccccc1,-28%,58%
Cn1nc(CC(=O)Nc2ccc(O)cc2)c2ccccc2c1=O,?,-24%
Nc1nccnc1C(=O)NCc1ccc(N2CCCCC2)nc1,?,5.6µM*
CCCNc1c(NC(=O)c2ccc(OCCC)cc2)c(=O)oc2ccccc12,17%,16%
O=C(CN1C=NS(=O)(=O)c2ccccc21)Nc1ccccc1F,-6%,-4%
CCc1ccc(NC(=O)c2sc3nc4c(cc3c2N)CN(C(C)C)CC4)cc1,0%,25µM*
CCc1ccc(OCCn2c(C3CC(=O)N(Cc4ccc(F)cc4)C3)nc3ccccc32)cc1 (stereo unspecified),-2%,?
Cc1ccc(C(=O)COC(=O)C2C3CC4OC(=O)C2C4C3)cc1 (stereo unspecified),105%,4%
CC12CC[C@H]3[C@@H](CCC4(O)CC(O)CCC34/C=N/O)C1(O)CCC2C1=CC(=O)OC1 (stereo partly specified),1.4µM*,1.8µM*
CC1CCCCC1OCCN(Cc1cccs1)CC1CCCO1 (stereo unspecified),6%,10%
C=C(COC(C)=O)C1Cc2c(ccc3c2OC2COc4cc(OC)c(OC)cc4C2C3=O)O1 (stereo unspecified),?,0.2µM*
CC(=O)C1=C(C)Oc2ncn3nc(COc4cccc(C)c4C)nc3c2C1c1ccco1 (stereo unspecified),-7%,-7%
SMILES,FMDV antiviral,FMDV RLuc
Cc1nc(-c2ccc(C)c(N3CCN(C(=O)Nc4cccc(Cl)c4C)CC3)c2)no1,25µM*,?
CCOc1ccccc1CNCc1c(C(=O)O)n(Cc2ccccc2)c2cc(OC)ccc12,-21%,1%
CN(Cc1cccs1)C(=O)CCl,?,28µM*
COc1cc(C(=O)N2CCC(c3nc4ccccc4s3)CC2)cc(OC)c1OC,?,-28%
CCCC(=O)Nc1ccc(C(C)CC)cc1 (stereo unspecified),0%,15%
Cc1c(O)ccc2c(CN3CCN(c4cccc(C(F)(F)F)c4)CC3)cc(=O)oc12,13µM*,13µM*
